rRNA inh HTS = reduced GFP signal of wild-type E. coli, primary screen, bacterial rRNA inhibitor project, GFP/RFP fluorescence, OD600, single point; E. coli WT GFP vs humanized-ribosome RFP mutants, 24 h; active compounds read low; DMSO median 0, no signal -100; GFP signal change (wild-type ribosome), % (concentration not given with the values); hit rate 1.6% among 350,000;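 active = significant combined selectivity score with lowered wild-type GFP, culture density cut under 30%, mutant RFP and density less affected; inactive = any of these conditions unmet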
CASP6 VEID inh = human caspase-6 inhibitors, primary screen, biochemical, VEID-R110 fluorescence, single point, set 2 | P55212 | purified caspase-6, Z-VEID-R110 cleavage fluorescence | inhibition, % at 12.5 µM | hit rate 0.53% among 350,000 | AID 686996, 2013;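 active = mean inhibition across replicates at least about 35%, with every replicate also reaching that limit, limit read from the data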;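 also: 0% = median of neutral control wells and 100% = no fluorescence left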
NSD2 HMT inh = NSD2 histone methyltransferase inhibitors, primary screen, biochemical, AlphaScreen, single concentration, set 2. Histone-lysine N-methyltransferase NSD2 (Homo sapiens), O96028. NSD2 peptide methylation, 120 min. inhibition, % at 12.5 µM. hit rate 0.54% among 310,000; in the data active = inhibition above about 50%
Target sequence (O96028 whole entry, looked up): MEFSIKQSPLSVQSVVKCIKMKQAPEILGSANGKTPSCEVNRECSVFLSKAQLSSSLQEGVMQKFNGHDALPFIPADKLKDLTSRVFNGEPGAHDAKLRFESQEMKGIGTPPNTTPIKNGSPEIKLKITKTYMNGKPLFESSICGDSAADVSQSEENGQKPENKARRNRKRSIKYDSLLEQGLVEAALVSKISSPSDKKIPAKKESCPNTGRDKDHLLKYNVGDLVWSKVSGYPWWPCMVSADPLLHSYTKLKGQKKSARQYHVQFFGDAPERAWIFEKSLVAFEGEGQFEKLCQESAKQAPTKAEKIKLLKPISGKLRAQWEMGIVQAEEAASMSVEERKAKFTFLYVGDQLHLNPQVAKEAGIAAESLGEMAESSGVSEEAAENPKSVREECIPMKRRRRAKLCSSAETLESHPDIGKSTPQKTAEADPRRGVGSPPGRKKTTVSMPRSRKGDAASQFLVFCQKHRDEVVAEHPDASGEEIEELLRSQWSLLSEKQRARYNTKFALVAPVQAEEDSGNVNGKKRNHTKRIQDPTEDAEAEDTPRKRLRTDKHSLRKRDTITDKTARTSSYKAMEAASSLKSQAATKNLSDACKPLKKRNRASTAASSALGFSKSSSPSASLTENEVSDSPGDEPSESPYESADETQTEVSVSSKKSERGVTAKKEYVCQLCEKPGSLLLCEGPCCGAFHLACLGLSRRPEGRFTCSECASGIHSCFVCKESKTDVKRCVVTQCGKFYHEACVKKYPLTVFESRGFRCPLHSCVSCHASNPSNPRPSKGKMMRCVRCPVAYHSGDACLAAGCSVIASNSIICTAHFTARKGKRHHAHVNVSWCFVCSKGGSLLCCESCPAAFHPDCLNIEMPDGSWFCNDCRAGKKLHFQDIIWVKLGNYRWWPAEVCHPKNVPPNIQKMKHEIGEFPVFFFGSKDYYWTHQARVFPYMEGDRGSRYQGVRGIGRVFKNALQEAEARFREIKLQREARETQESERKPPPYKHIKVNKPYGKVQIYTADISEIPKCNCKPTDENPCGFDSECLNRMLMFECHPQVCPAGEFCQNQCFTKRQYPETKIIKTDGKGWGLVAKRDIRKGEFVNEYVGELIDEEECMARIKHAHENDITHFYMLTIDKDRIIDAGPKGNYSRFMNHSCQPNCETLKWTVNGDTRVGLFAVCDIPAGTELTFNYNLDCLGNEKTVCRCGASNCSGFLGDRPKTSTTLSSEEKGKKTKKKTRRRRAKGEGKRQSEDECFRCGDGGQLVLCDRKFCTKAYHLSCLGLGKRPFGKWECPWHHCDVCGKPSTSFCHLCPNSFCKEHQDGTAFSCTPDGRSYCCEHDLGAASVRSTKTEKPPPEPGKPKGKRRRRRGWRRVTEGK
MLL AF4-AF9 inh = inhibitors of AF4 peptide binding to AF9, primary screen, biochemical, AlphaScreen, biotin-AF4 peptide, FLAG-AF9, single point; Protein AF-9 (Homo sapiens), P42568; inhibition, % at 10 µM; hit rate 0.47% among 350,000;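 active = every replicate reaching a set inhibition limit, whatever the replicate mean, cut at about 25% in these data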;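 also: 0% = plate neutral control median and 100% = total signal loss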
RAD52 anneal inh = RAD52 DNA annealing inhibitors, primary screen, biochemical, FRET, single point, set 2 | inhibition, % at 18.7 µM | recombinant RAD52 DNA annealing, FRET fluorescence | hit rate 0.46% among 360,000 | DNA repair protein RAD52 homolog (Homo sapiens), P43351;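 active = every replicate showing at least 50% inhibition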
The depositor's hits bear a star; ? = inconclusive; · = no result shown. Compounds with a hit are over-represented: about 2.5% of the library has one in this group of screens.

SMILES | rRNA inh HTS | CASP6 VEID inh | NSD2 HMT inh | MLL AF4-AF9 inh | RAD52 anneal inh
COCC(=O)Nc1ccc2c(c1)[C@@H]1C[C@@H](CC(=O)N[C@H](C)c3ccccc3)O[C@@H](CO)[C@@H]1O2 | 0 | 2 | · | 2 | 0
CCC(=O)Nc1nc2ccc(NC(=O)c3cc(OC)c(OC)c(OC)c3)cc2s1 | -36* | 1 | -1 | 2 | -12
CN(C)CCn1c2ccccc2c2nc3ccc([N+](=O)[O-])cc3cc21 | -32* | 3 | 1 | -2 | 37
COc1ccc2c3c([nH]c2c1)[C@H](CO)N(CC1CC1)CC31CN(C(=O)c2ccccc2)C1 | -6 | · | · | -1 | ·
C[C@@H]1CN([C@H](C)CO)S(=O)(=O)c2ccc(Br)cc2O[C@@H]1CN(C)C(=O)c1cnccn1 | 0 | -3 | · | 1 | 3
CC(=O)N(C)C[C@@H]1Oc2ccc(N)cc2C(=O)N(C)C[C@H]1C | 0 | · | · | · | ·
CCOc1ccc(S(=O)(=O)Nc2cc(NS(=O)(=O)c3ccc(OCC)cc3)cc(C(=O)O)c2)cc1 | -1 | 70* | 25 | -6 | -29
O=C(N[C@H]1C=C[C@@H](CC(=O)N2CCOCC2)O[C@H]1CO)c1ccc2c(c1)OCO2 | 4 | 1 | · | -1 | -1
Cc1ccccc1NC1=C/C(=N\S(=O)(=O)c2ccc(C(=O)O)cc2)c2ccccc2C1=O | -4 | 99* | 139* | 8 | -2
COc1ccc(CC(=O)OCC(=O)c2ccc[nH]2)cc1 | 4 | 1 | 1 | 1 | -12
COc1ccc(CNC(=O)C[C@H]2C=C[C@@H](NS(=O)(=O)c3cccc(OC)c3)[C@H](CO)O2)cc1 | 1 | 0 | · | -2 | -8
COc1cc(CNCc2ccccn2)ccc1OCc1c(Cl)cccc1Cl | -46* | 1 | 6 | ? | 1
CCSc1nc2ccccc2c(=O)n1Cc1ccc(F)cc1 | -19* | 0 | -4 | -1 | -1
COc1ccc(C(=O)Oc2ccc(/C=N/O)cc2)cc1 | -26* | 3 | 0 | · | -19
CCCC1c2ccsc2CCN1C(=S)NC (centres undefined) | -36* | -2 | -3 | -2 | 0
CC(C)Oc1ccc(CCc2n[nH]c(=S)n2-c2ccccc2)cc1 | -21* | · | 3 | -5 | -25
Cc1noc(C)c1NC(=O)Nc1cccc2c1O[C@@H](CN(C)Cc1ccncc1)[C@@H](C)CN([C@@H](C)CO)C2=O | 1 | 1 | · | -2 | 1
O=[N+]([O-])c1cccc(/C(=N/N=C/c2ccccc2Br)C23CN4CN(CN(C4)C2)C3)c1 | · | · | 2 | · | ·
C[C@@H]1CCCCO[C@@H](CN(C)CC2CC2)[C@H](C)CN([C@@H](C)CO)C(=O)c2cc(NC(=O)Nc3ccc4c(c3)OCO4)ccc2O1 | 3 | -1 | · | ? | 35
Cc1ccccc1S(=O)(=O)N1CC[C@@H]2[C@H]1c1cc(-c3ccc(C#N)cc3)ccc1N[C@@H]2CO | -3 | -2 | · | -3 | -93
Cc1cc(/C=C(\C#N)C(=O)Nc2ccccc2)c(C)n1-c1ccc(C(=O)O)cc1 | -22 | 1 | 3 | -2 | -37
CC(=O)N1CCc2c(sc(NC(=O)Cc3ccccc3)c2C(N)=O)C1 | 8 | 67* | · | -8 | -18
Cc1cccc(-c2nc(CCNC(=O)c3ccco3)cs2)c1 | -13 | 42* | 1 | -2 | -3
O=[N+]([O-])c1ccccc1/C=C/C=N/Nc1nc(N2CCCCC2)nc(N2CCCCC2)n1 | 14 | 0 | 3 | 12 | -16
Nc1c(C(=O)OCC(=O)NCc2ccccc2)[nH]c(=O)[nH]c1=O | 15 | -2 | 0 | 38* | -6
SMILES | rRNA inh HTS | CASP6 VEID inh | NSD2 HMT inh | MLL AF4-AF9 inh | RAD52 anneal inh
COc1ccc(/C=C/C(=O)O)cc1Cl | 0 | 0 | 1 | 43* | -7
C[C@H](CO)N1C[C@H](C)[C@@H](CN(C)S(=O)(=O)c2ccccc2)OCCCC[C@H](C)Oc2ccc(NS(C)(=O)=O)cc2C1=O | -5 | -1 | · | 0 | -9
CC(C)C[C@H]1COc2cccc(N3CCOCC3)c2S(=O)(=O)N1 | 10 | -4 | · | 0 | -8
C[C@@H]1CN([C@H](C)CO)C(=O)c2cc(NS(C)(=O)=O)ccc2O[C@H]1CN(C)Cc1ccc2c(c1)OCO2 | 4 | -8 | · | -8 | 9
COc1ccc2c3c(n(C)c2c1)[C@@H](CO)NCC31CCN(Cc2ccc(Cl)cc2)CC1 | -5 | · | · | · | ·
CCC(=O)Nc1ccc2c(c1)C(=O)N(C)C[C@H](OC)[C@@H](C)CN(C(=O)c1ccccn1)[C@@H](C)CO2 | 2 | 2 | · | 26* | -19
Cc1cccc(NC(=O)CCCCCN2C(=O)[C@@H]3Cc4ccccc4CN3C2=O)c1 | -5 | 2 | 1 | -2 | -3

Source: PubChem BioAssay
